Consider eight compounds from PubChem BioAssay (Tox21).

The nature of assay [1]: Nuclear factor erythroid 2-related factor 2/antioxidant responsive element (Nrf2/ARE) small molecule agonists: qHTS cell viability counter screen in human keratinocytes (AID 1919968; active = well fitted curve in the direction sought with a large enough effect in the repeat runs; an effect the other way counts as inactive or inconclusive; note: nearly all actives have a fitted effect of over 55% in size). The procedure, abridged: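 Seed 1,500 KeratinoSens cells per well, then incubate 5 h at 37 C/5% CO2. Add compounds in DMSO and incubate 23 h. Add CellTiter-Fluor, wait 1 h and read fluorescence.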
A general note: Quantitative high-throughput screening tests each substance at several concentrations.

The nature of assay [2]: Nuclear factor erythroid 2-related factor 2/antioxidant responsive element (Nrf2/ARE) small molecule agonists: luciferase reporter gene qHTS assay in human keratinocytes (AID 1919969). Note: nearly all actives have a fitted effect of over 35% in size. On the technique in general: A reporter such as luciferase makes a cellular process visible.
Assay [3] deals with Gonadotropin-releasing hormone receptor (Homo sapiens) (UniProt P30968). The assay can be described thus: Human gonadotropin-releasing hormone receptor (GnRHR) small molecule agonists, calcium flux assay in GnRHR-HEK293 cells (AID 1920063). Note: nearly all actives have a fitted effect of over 35% in size. A digest of the protocol:
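Cells: HEK293 stably expressing human GnRHR. Steps: overnight (18 h) culture, 1 h calcium dye loading at 37 C, compound addition, kinetic fluorescence read at 480/540 nm. Each compound tested at 15 concentrations in triplicate.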
On the technique in general: Calcium flux is commonly read through the fluorescence of an indicator in the cells.

Assay [4] deals with KiSS-1 receptor (Homo sapiens) (UniProt Q969F8). The experiment in a line: Human kisspeptin (KISS1R) small molecule agonists, calcium flux assay in KISS1R-HEK293 cells (AID 1920064; active = well fitted curve in the direction sought with a large enough effect in the repeat runs; an effect the other way counts as inactive or inconclusive). The procedure, abridged: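 Cells plated and incubated 18 h; dye added, 1 h at 37 C; compounds in DMSO pinned in; signal read at 480/540 nm every second for 3 min. Each compound tested at 15 concentrations in triplicate.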

Assay [5] in a line: G protein-coupled receptor (GPCR) small molecule agonists, calcium flux assay: HEK293 wild type cell line counter screen (AID 1920065). A digest of the protocol: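 Counter-screen of the Tox21 10K library for non-specific calcium release: dye-loaded cells received compounds in DMSO and were monitored by kinetic fluorescence (480/540 nm, 3 min). Fifteen concentrations, run in triplicate.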

Assay [6] in a line: p53 small molecule agonists, cell-based qHTS assay with human liver microsomes (AID 1963577). The procedure, abridged: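 In this qHTS, p53 response-element beta-lactamase cells receive test compound together with a microsome/NADPH activating system (0.5 mg/mL final each) and are incubated 16 h at 37 C before LiveBLAzer fluorescence detection.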
The nature of assay [7]: p53 small molecule agonists, cell-based qHTS assay with rat liver microsomes (AID 1963578). A digest of the protocol: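 Agonist mode in p53RE-bla reporter cells, with compounds co-incubated 16 h at 37 C alongside 0.5 mg/mL rat liver microsomes and 0.5 mg/mL NADPH (final), followed by a 2 h LiveBLAzer detection step.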
Assay [8] in a line: p53 small molecule agonists, cell-based qHTS assay with human liver microsomes: qHTS cell viability counter screen (AID 1963579). Note: nearly all actives have a fitted effect of over 45% in size. The procedure, abridged: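 Metabolically activated exposure: compounds, human liver microsomes and NADPH (0.5 mg/mL final apiece) were added to p53RE-bla cells seeded 5 h earlier, left 16 h at 37 C, and then assessed for viability by CellTiter-Glo luminescence.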

Assay [9] can be described thus: p53 small molecule agonists, cell-based qHTS assay with rat liver microsomes: qHTS cell viability counter screen (AID 1963580). Note: nearly all actives have a fitted effect of over 45% in size. The procedure, abridged: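 In HCT-116 cells carrying a p53 response element-bla reporter, compounds were metabolically activated in situ by rat liver microsomes with NADPH over 16 h. Cell ATP content then served as the cytotoxicity measure.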

Assay [10] can be described thus: p53 small molecule agonists, cell-based qHTS assay: qHTS cell viability counter screen (AID 1963581). Note: nearly all actives have a fitted effect of over 45% in size. A digest of the protocol:
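Cells: HCT-116 with p53 response element-driven beta-lactamase. Treatment: 16 h, 37 C, compounds in DMSO. Read: CellTiter-Glo luminescence after 30 min RT.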

A short description of assay [11]: p53 small molecule agonists, cell-based qHTS assay (AID 1963582; active = well fitted activation curve with a large enough effect in the signal ratio in the repeat runs, not every such curve was filed as active; the % refers to the signal ratio). The procedure, abridged: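 Quantitative HTS in p53RE-bla cells: after a 5 h settling period, compounds delivered in DMSO were left on cells for 16 h at 37 C, and reporter induction was measured as fluorescence following 2 h substrate loading.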
For assay [12], the target named is 5-hydroxytryptamine receptor 2A (Homo sapiens) (UniProt P28223). The experiment in a line: 5-hydroxytryptamine receptor 2A (HTR2A) small molecule agonists, cell-based qHTS assay (AID 1963587). Note: nearly all actives have a fitted effect of over 30% in size. A digest of the protocol:
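HTR2A-CHO cells, plated 18 h at 37 C/5% CO2, dye-loaded 1 h at 37 C; compounds in DMSO added by pin tool (agonist mode). Intracellular calcium flux read as kinetic fluorescence on FDSS over 2 min at 1 s intervals.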

In assay [13] the target is Muscarinic acetylcholine receptor M1 (Homo sapiens) (UniProt P11229). The assay can be described thus: Cholinergic receptor muscarinic 1 (CHRM1) small molecule antagonists, cell-based qHTS assay (AID 1963588). Note: nearly all actives have a fitted effect of over 40% in size. The procedure, abridged: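 CHRM1-CHO calcium-flux assay, antagonist mode. Cells were seeded 18 h, dye-loaded 1 h at 37 C and given compound for 5 min at RT, then acetylcholine was added at 50nM. FDSS fluorescence was read 3 min; 15 concentrations, three runs.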

Assay [14] has the same target. The experiment in a line: Cholinergic receptor muscarinic 1 (CHRM1) small molecule agonists, cell-based qHTS assay (AID 1963589). Note: nearly all actives have a fitted effect of over 35% in size. A digest of the protocol: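 Agonist-mode qHTS in CHO cells stably carrying human muscarinic M1. Intracellular calcium is tracked by fluorescence every second after compound transfer; each compound runs at 15 concentrations in three independent runs.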

Assay [15] can be described thus: cAMP Responsive Elements (CRE) small molecule agonists, cell-based qHTS assay (AID 1963590). The procedure, abridged:
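Agonist mode qHTS in CRE-bla HEK 293T cells: compounds dosed from DMSO for 3 h at 37 C/5% CO2, followed by LiveBLAzer B/G FRET substrate for 2 h at room temperature.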

A short description of assay [16]: cAMP Responsive Elements (CRE) small molecule antagonists, cell-based qHTS assay (AID 1963591; active = well fitted inhibition curve with a large enough effect in the signal ratio in the repeat runs, not every such curve was filed as active; the % refers to the signal ratio). The procedure, abridged:
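Antagonist mode: test compounds are co-incubated with the adenylyl cyclase activator NKH477 (0.25 uM final) on CRE-bla HEK293T cells for 3 h at 37 °C, followed by LiveBLAzer substrate loading.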

Assay [17] has as its target Beta-2 adrenergic receptor (Homo sapiens) (UniProt P07550). The experiment in a line: Adrenergic beta2 receptor (ADRB2) small molecule antagonists, cell-based qHTS assay (AID 1963592). Note: series mostly up to about 92 µM; nearly all actives have a fitted effect of over 50% in size. A digest of the protocol:
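Cells (CHO, stable ADRB2 overexpression) incubated 18-20hr at 37C; compounds added from DMSO; agonist mix (1nM isoproterenol, 100uM IBMX, 25uM Ro-20-1724) added; 0.5hr RT; d2-cAMP and anti-cAMP-cryptate added; 1hr RT; 665/615 nm read.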

Assay [18] shares this target. The assay can be described thus: Adrenergic beta2 receptor (ADRB2) small molecule agonists, cell-based qHTS assay (AID 1963593).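 Note: CHO cells stably overexpressing human ADRB2.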 A digest of the protocol:
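CHO cells stably over-expressing ADRB2 were plated overnight at 37C, then dosed with compounds plus a stimulation mix containing 100uM IBMX and 25uM Ro-20-1724 for 0.5hr at room temperature. cAMP was measured by HTRF competition, 1hr.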

The target of assay [19] is D(2) dopamine receptor (Homo sapiens) (UniProt P14416). The assay can be described thus: Dopamine D2 receptor (DRD2) small molecule agonists, cell-based qHTS assay (AID 1963594). Note: nearly all actives have a fitted effect of over 35% in size. Note: potency is the fitted concentration of half-maximal effect. A digest of the protocol:
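HEK293 cells stably expressing DRD2 were cultured 24 h at 37 C, then given Ro20-1724 (0.1 mM final) and compounds for 10 min at room temperature. NKH477 (200nM) was then added for 30 min. cAMP was read by HTRF.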

The target is the same in assay [20]. The experiment in a line: Dopamine D2 receptor (DRD2) small molecule antagonists, cell-based qHTS assay (AID 1963595; active = well fitted inhibition curve with a large enough effect in the signal ratio in the repeat runs, with a control signal flat; the % refers to the signal ratio). A digest of the protocol:
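Cells were plated and grown for 24 h at 37 °C. Ro20-1724 (0.1 mM final) went in first, then compound for 10 min. NKH477 (200 nM) with quinpirole (12 nM) followed for 30 min at RT, then HTRF detection reagents for 1 h.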

Structures are written as SMILES. Unmarked numbers belong to inactive results. Inconclusive results are not listed. The source made the active and inactive calls. Unless noted, calls come from the whole dose curve.
% is set by controls: 0 for no effect and ±100 for the full control effect.

D(2) dopamine receptor (Homo sapiens), sequence (P14416 whole entry, looked up): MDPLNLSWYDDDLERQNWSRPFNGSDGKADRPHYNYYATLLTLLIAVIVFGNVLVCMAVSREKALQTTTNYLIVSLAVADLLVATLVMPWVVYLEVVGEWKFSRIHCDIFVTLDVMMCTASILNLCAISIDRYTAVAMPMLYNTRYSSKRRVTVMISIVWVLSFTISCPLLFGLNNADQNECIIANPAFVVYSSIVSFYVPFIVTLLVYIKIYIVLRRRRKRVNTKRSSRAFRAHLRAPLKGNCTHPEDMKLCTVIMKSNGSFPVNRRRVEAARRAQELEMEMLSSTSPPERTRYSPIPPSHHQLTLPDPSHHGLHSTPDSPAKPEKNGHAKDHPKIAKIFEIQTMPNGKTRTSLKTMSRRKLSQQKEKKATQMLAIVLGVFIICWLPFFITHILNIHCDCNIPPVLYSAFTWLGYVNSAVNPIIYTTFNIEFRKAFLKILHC
KiSS-1 receptor (Homo sapiens), sequence (Q969F8 whole entry, looked up): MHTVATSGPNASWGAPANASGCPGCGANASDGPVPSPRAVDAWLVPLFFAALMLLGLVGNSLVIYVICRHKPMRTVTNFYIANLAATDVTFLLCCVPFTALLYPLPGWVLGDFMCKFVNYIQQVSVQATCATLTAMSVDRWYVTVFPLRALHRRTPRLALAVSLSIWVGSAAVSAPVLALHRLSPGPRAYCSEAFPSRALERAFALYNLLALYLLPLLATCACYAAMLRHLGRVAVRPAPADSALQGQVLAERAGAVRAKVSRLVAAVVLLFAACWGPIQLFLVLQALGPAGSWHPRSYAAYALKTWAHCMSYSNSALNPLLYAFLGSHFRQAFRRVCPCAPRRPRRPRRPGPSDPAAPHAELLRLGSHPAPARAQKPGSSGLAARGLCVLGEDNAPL
Muscarinic acetylcholine receptor M1 (Homo sapiens), sequence (P11229 whole entry, looked up): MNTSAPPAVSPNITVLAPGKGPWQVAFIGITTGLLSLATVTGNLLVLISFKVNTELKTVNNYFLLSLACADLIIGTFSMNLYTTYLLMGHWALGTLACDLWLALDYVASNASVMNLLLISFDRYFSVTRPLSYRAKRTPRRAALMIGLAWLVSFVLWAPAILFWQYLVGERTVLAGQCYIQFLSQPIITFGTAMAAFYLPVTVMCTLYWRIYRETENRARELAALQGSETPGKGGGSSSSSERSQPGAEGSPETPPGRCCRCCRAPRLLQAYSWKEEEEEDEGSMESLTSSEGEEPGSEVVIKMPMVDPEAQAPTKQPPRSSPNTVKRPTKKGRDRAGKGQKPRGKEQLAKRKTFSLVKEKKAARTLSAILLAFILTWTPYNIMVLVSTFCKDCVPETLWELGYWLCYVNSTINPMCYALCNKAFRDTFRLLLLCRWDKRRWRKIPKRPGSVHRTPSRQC
Gonadotropin-releasing hormone receptor (Homo sapiens), sequence (P30968 whole entry, looked up): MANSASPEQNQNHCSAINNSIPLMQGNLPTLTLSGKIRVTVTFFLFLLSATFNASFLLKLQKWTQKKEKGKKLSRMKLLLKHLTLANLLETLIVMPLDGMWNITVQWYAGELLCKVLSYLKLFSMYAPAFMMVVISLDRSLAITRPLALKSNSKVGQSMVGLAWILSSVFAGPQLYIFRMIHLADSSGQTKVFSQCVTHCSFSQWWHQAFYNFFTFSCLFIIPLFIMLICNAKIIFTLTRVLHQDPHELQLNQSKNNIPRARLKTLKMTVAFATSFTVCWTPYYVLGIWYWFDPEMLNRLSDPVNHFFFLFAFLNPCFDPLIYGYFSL
5-hydroxytryptamine receptor 2A (Homo sapiens), sequence (P28223 whole entry, looked up): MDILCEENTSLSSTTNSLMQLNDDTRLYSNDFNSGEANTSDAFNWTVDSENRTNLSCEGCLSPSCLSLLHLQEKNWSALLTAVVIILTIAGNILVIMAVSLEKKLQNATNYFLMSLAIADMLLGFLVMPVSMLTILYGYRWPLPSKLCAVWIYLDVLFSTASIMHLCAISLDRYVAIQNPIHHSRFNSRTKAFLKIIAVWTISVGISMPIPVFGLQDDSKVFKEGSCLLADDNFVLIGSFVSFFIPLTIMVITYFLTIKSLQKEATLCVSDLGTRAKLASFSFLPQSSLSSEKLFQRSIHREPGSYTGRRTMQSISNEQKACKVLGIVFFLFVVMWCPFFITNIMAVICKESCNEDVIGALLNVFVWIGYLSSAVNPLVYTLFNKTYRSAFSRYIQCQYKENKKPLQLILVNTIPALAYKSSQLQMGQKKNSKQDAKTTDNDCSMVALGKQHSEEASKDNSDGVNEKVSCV
Beta-2 adrenergic receptor (Homo sapiens), sequence (P07550 whole entry, looked up): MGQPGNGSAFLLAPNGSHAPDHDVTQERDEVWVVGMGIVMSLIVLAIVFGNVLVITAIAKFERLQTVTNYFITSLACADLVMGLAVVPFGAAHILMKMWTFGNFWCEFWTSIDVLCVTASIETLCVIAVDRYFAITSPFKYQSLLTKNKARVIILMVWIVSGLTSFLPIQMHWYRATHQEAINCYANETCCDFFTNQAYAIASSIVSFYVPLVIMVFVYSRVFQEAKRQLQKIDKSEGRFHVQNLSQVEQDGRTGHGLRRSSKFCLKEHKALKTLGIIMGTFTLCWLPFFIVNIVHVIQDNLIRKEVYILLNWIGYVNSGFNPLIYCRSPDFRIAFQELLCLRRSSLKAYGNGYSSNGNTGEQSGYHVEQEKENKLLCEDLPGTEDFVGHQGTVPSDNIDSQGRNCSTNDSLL

In the case of `CCCCC(O)/C=C(C)/C=C/C=C/C(=O)N1CCCC1=O` (stereo not given), the Potency entry in assay [1], in assay [2], in [3], in assay [4], in assay [5] and in assay [6] was “inactive” each time. The Potency entry in assay [7], in assay [8], in assay [9], in [10], in assay [11] and in assay [12] was “inactive” throughout. Further, the Potency entry in assay [13], in assay [14], in assay [15], in assay [16], in [17] and in [18] was “inactive” each time. In addition, the Potency entry in [19] and in [20] was “inactive” throughout.

Consider `Cc1ccccc1OCC1CO1` (stereo not given), for which the Potency result in [1], in assay [2], in assay [3], in assay [4], in assay [5] and in assay [6] was “inactive” throughout. The Potency entry in assay [7], in assay [8], in [9], in [10], in assay [11] and in [12] was “inactive” each time. Moreover, the Potency result in assay [13], in [14], in assay [15], in assay [16], in assay [17] and in assay [18] was “inactive” in each case. Besides, the Potency entry in assay [19] and in [20] was “inactive” each time.

In the case of `CCCc1c2oc(C(=O)O)cc(=O)c2cc2c(=O)cc(C(=O)O)n(CC)c12`, the Potency entry in assay [1], in assay [2], in assay [3], in assay [4], in [5] and in assay [6] was “inactive” in each case. In addition, the Potency entry in [7], in assay [8], in [9], in [10], in assay [11] and in [13] was “inactive” throughout. The Potency entry in assay [14], in assay [16], in assay [18], in assay [19] and in assay [20] was “inactive” throughout.

Take `Nc1ccncc1N`: the Potency entry in [1], in assay [2], in [3], in [4], in assay [5] and in assay [6] was “inactive” throughout. Besides, the Potency result in [7], in [8], in assay [9], in [10], in [11] and in [12] was “inactive” in each case. Moreover, the Potency entry in assay [13], in [14], in [15], in assay [16], in [17] and in [18] was “inactive” in each case. Also, the Potency entry in assay [19] and in assay [20] was “inactive” each time.

On to `Cc1ccc(C)o1`, for which the Potency entry in assay [1], in assay [2], in [3], in assay [4], in [5] and in assay [6] was “inactive” in each case. Moreover, the Potency entry in [7], in [8], in [9], in [10], in assay [11] and in [13] was “inactive” each time. Also, the Potency result in assay [15], in assay [16], in assay [17], in [19] and in assay [20] was “inactive” throughout.

On to `C=CC(=O)OCCOC1C2CCC1C1CC=CC12` (stereo not given), for which the activity change, negative = cytotoxicity in assay [1] was 0.243% [at 19 µM]; in assay [8], -0.599% [at 13.5 µM]; in assay [9], -0.677% [at 13.5 µM]; in assay [10], 10.1% [at 13.5 µM]. In addition, in assay [2], the activity, positive = activation is -2.46% [at 19 µM]. In addition, the activity change in assay [3] is -0.687% [at 11.8 µM, hits give high values]. Besides, the activation is 0.154% [at 15.8 µM] in [4]; 0.0334% [at 11.8 µM] in assay [5]; -3.49% [at 13.5 µM] in [6]; -1.33% [at 13.6 µM] in assay [7]; -0.725% [at 13.5 µM] in assay [11]; -3.51% [at 15.9 µM] in assay [12]. Further, the activation in [14] was 0.0965% [at 15.8 µM]; in assay [15], -0.462% [at 19 µM]; in assay [18], -22.8% [at 19 µM]; in assay [19], -2.06% [at 19 µM]. Further, the activity, negative = inhibition in assay [13] is 1.12% [at 12.6 µM]. Also, the activity change, negative = inhibition was -8.52% [at 18.9 µM] in assay [16] and -1.49% [at 19 µM] in assay [17].

Take `CCN(CC)C(=O)C1CN2CCc3cc(OC)c(OC)cc3C2CC1OC(C)=O` (stereo not given): the Potency entry in assay [1], in assay [2], in assay [3], in assay [4], in [5] and in assay [6] was “inactive” each time. Also, the Potency result in [7], in assay [8], in assay [9], in [10], in assay [11] and in [14] was “inactive” in each case. The Potency result in assay [15], in assay [16], in assay [17], in [18], in assay [19] and in assay [20] was “inactive” each time.

For `CCN1CCc2nc(N)oc2CC1`, the Potency entry in assay [1], in [2], in assay [3], in assay [4], in [5] and in assay [6] was “inactive” each time. In addition, the Potency result in assay [7], in assay [8], in assay [9], in [10], in assay [11] and in assay [12] was “inactive” throughout. The Potency result in [13], in [14], in assay [15], in assay [16], in assay [17] and in assay [20] was “inactive” in each case. The Potency in assay [19] was 26.6 µM (active).
